About 310 (2.8%) of roughly 11,000 compounds were called active. No stated cut-off is given here; in the data, active means activity change below about -85%; inactive means the rest. What follows is part of a selection rich in actives, with near analogues and random picks from the rest.
System: intestinal alkaline phosphatase [Mus musculus]
Experiment: activators of mouse IAP, confirmation, biochemical, luminescence, single concentration (AID 434970)
Settings: purified mouse IAP, CDP-Star luminescence, 30 min, at 10 µM; activation factor: measured here: IAP activation factor, stronger effect = higher value; activity change, negative = activation: stronger effect = lower value

| SMILES | activation factor | activity change, negative = activation |
| --- | --- | --- |
| Cc1cc(C)c2c(n1)sc1c(=O)[nH]c(SCc3ccccc3)nc12 | 0.801 | 19.9% (inactive) |
| Cc1ccc2c(c1)N(CCC(=O)NCc1cccs1)C(=O)C(C)O2 (centres undefined) | 1.03 | -2.7% (inactive) |
| Cc1ccc(NC(=O)C2CCN(S(=O)(=O)c3ccc4c(c3)NC(=O)C(C)S4)CC2)cc1Cl (centres undefined) | 1.71 | -71.1% (inactive) |
| CCOc1ccccc1NC(=O)CN1CCC(NC(=O)Nc2ccccc2)CC1 | 2.99 | -199% (active) |
| Cc1cccc(C2=NN(c3ccccc3)[C@H](CO)[C@H]2c2ccccc2)c1 | 2.07 | -107% (active) |
| O=C(Nc1cccc(Cl)c1)Nc1nc(-c2ccc(Cl)cc2)cs1 | 2.1 | -110% (active) |
| Cc1ccc(CNC(=O)/C(C#N)=C\c2ccc(N(C)C)cc2)cc1 | 0.817 | 18.4% (inactive) |
| COC(=O)C[C@H](NC(=O)Cn1cnc2c(NCc3ccccc3)ncnc21)C(=O)OC | 0.97 | 2.95% (inactive) |
| CCN(CC(=O)Nc1ccc2c(c1)OCO2)Cc1nc2ccccc2c(=O)[nH]1 | 1.23 | -23.5% (inactive) |
| COc1cc(-c2nnc3sc(Cc4ccccc4)nn23)cc(OC)c1OC | 0.942 | 5.85% (inactive) |
| Cc1ccc(SCC(=O)Nc2ccc(N3CCN(C)CC3)c(F)c2)c(C)c1 | 1.13 | -13% (inactive) |
| C[C@@H]1CN([C@@H](C)CO)C(=O)Cc2cc(NC(=O)Nc3cccc4ccccc34)ccc2O[C@@H]1CN(C)S(C)(=O)=O | 1.46 | -46.2% (inactive) |
| CCOC(=O)C1=CN(Cc2ccco2)S(=O)(=O)NC1c1cccc(OC)c1 (centres undefined) | 0.986 | 1.35% (inactive) |
| COc1ccc(CNc2ncnc3c2[nH]c2ccccc23)cc1 | 2.71 | -171% (active) |
| CC(C)S(=O)(=O)c1csc(NC(=O)Nc2ccc(Cl)cc2)c1Cl | 2.16 | -116% (active) |
| Cc1cc(C)cc(NC(=O)Nc2cc(S(=O)(=O)N(C)C)ccc2C)c1 | 3.43 | -243% (active) |
| CCOc1ccccc1C1N(c2ccc(F)cc2)C(=O)C2CCCN21 (centres undefined) | 0.988 | 1.2% (inactive) |
| CSCC[C@H](N)C(=O)NC[C@H]1O[C@@H](n2cnc3c(N)ncnc32)[C@H](O)[C@@H]1O | 0.994 | 0.55% (inactive) |
| C[C@H](CO)N1C[C@H](C)[C@@H](CN(C)S(=O)(=O)c2ccccc2)Oc2ccc(NC(=O)Nc3ccc4c(c3)OCO4)cc2C1=O | 1.95 | -94.6% (inactive) |
| CCN(CC)S(=O)(=O)c1ccc(NC(=O)Cn2c(=O)sc3ccccc32)cc1 | 1.31 | -30.9% (inactive) |
| COc1cc(NC(=O)NCC2CCN(Cc3ccc(C)cc3)CC2)cc(OC)c1OC | 1.88 | -88.3% (inactive) |
| Cc1cccc(NC(=S)NC2CCSc3ccccc32)c1 (centres undefined) | 3.43 | -242% (active) |

From PubChem BioAssay AID434970 (Sanford-Burnham Center for Chemical Genomics, 2010)
